The source of these data is ChEMBL document CHEMBL3988442, “University of Dundee, Small-Polar-MMV Screening Library” (2021).

Experiment [1] deals with T1, Aspartate--tRNA(Asp/Asn) ligase (Mycobacterium tuberculosis (strain ATCC 25618 / H37Rv)) (UniProt P9WFW3).
T1 sequence (whole entry): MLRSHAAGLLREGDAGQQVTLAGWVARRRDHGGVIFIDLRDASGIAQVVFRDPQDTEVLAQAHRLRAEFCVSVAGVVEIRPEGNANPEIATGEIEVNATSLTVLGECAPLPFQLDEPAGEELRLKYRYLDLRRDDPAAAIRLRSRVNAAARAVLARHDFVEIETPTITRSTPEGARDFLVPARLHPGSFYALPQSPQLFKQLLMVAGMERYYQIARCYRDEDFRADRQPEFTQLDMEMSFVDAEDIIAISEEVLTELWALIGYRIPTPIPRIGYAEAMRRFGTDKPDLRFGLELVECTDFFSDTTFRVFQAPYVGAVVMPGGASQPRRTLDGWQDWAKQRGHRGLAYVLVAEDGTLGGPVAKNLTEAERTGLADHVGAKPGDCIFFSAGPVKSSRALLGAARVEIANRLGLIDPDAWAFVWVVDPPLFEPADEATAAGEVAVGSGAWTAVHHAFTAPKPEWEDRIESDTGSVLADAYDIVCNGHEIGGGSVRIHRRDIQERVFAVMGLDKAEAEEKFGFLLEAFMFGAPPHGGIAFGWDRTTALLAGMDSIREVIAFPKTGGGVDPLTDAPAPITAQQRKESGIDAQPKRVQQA
In words: Assay for Asp RNA synthetase-1 from Mycobacterium tuberculosis. It is filed as functional. Also noted: scale not given: direction of the effect not stated beside the values. Conditions: 30 µM.

The target in experiment [2] is Shiga toxin 2 (Escherichia coli O157:H7) (UniProt P09385+P09386). In words: E. coli 0.157:H7 Shiga Toxin SOP - stx2 screening assay. The class given is functional. Also noted: scale not given: direction of the effect not stated beside the values. Conditions: 30 µM.

In the case of `CN(Cc1ccc(F)cc1)C(=O)CN1CCOC(Cn2cncn2)C1` (configuration not stated), the Percent Effect in experiment [1] was 3.63%; in experiment [2], -0.222%.

Regarding `CCOCC(=O)N1CCC(Oc2ccc(C(F)(F)F)cn2)CC1`, the Percent Effect stood at 2.2% in experiment [1] and 12.5% in experiment [2].

As for `O=C(c1ccco1)N1C[C@@H]2OCCN(CCN3CCCC3)[C@@H]2C1`, the Percent Effect in experiment [1] is 7.66%; in experiment [2], -2.25%.

`O=C(CCc1cccc(F)c1F)N1CCN(Cc2ccco2)CC1`: the Percent Effect was 0.502% in experiment [1] and -2.83% in experiment [2].

As to `Cc1cnn(CC2CCCN2C(=O)c2ccc3[nH]nnc3c2)c1` (configuration not stated), the Percent Effect is -3.83% in experiment [1] and -49.7% in experiment [2].

As for `O=C(C1=CCCC1)N1CCC[C@]2(C[C@@H](Oc3ncccc3F)CO2)C1`, the results for the Percent Effect in experiment [1] and in experiment [2] were 0.0684% and 7.81%, respectively.

As for `Cc1nc(C(=O)N2CCCC2c2c(C)nn(C)c2C)ccc1C#N` (configuration not stated), the Percent Effect in experiment [1] is -1.21%; in experiment [2], -18%.

Turning to `O=C(NC1CC1)c1cc(NC(=O)N2CCCC(O)C2)ccc1Cl` (configuration not stated), the Percent Effect was -0.137% in experiment [1] and -38.6% in experiment [2].

Turning to `CCc1nc(C2CCCN2CC(=O)Nc2sc(C)c(C)c2C)no1` (configuration not stated), the Percent Effect in experiment [1] was found to be 0.212%; in experiment [2], 8.78%.

On to `COc1ccc2nnc(CCCC(=O)NCc3cccn3C)n2n1`, for which the results for the Percent Effect in experiment [1] and in experiment [2] were -1.89% and -44.7%, respectively.

For `c1csc(CN2CCn3c(Cn4cncn4)cnc3C2)n1`, the Percent Effect in experiment [1] was -1.25%; in experiment [2], -17.5%.

As for `CN(C(=O)CCNC(=O)NC1CCCCC1)c1ccccc1`, the Percent Effect in experiment [1] is -1.38%; in experiment [2], 4.9%.

Turning to `COc1ccccc1CNC(=O)Cn1ncc2c1c(C)nn2C`, the figures for the Percent Effect in experiment [1] and in experiment [2] were -0.668% and -20.2%, respectively.

Regarding `COC1CC2(CCN(Cc3ccc4c(c3)OCO4)CC2)C1`, the Percent Effect in experiment [1] was -2.25%; in experiment [2], -2.07%.

Take `CC(C)c1nnc2n1CCN(C(=O)c1ccc(OCC(N)=O)cc1)C2`: the Percent Effect in experiment [1] is -5.82%; in experiment [2] it was -6.36%.

As for `Cn1cc(CN2CCCN(C(=O)c3cc(Cl)cn3C)CC2)cn1`, the Percent Effect was -4.75% in experiment [1] and 22.7% in experiment [2].

Consider `NC(=O)C1CCN(Cn2nc(-c3ccc(F)cc3)oc2=O)CC1`, for which the Percent Effect in experiment [1] was 4.96%; in experiment [2], -69.6%.

In the case of `CC(C)N1CCn2c(nc3cc(C(N)=O)ccc32)C1`, the Percent Effect in experiment [1] was 0.319%; in experiment [2], -34%.

For the compound `CN1CCC(c2nnc(CN3CCC(O)CC3)n2C)CC1`, the Percent Effect in experiment [1] is 10.8%; in experiment [2], -2.24%.

In the case of `Cc1cc(NC(=O)c2nc(N3CCCC3)ncc2Cl)nc(C(C)C)n1`, the Percent Effect in experiment [1] is 2.49%; in experiment [2], -23.7%.

Regarding `CCN1CCC(c2nc3ccc(NC(C)C)cn3n2)CC1`, the values for the Percent Effect in experiment [1] and in experiment [2] were 2.52% and 4.27%, respectively.

As for `CC(C)N(C)C(=O)C1=NOC2(CCN(C(=O)c3ccncc3)C2)C1` (configuration not stated), the Percent Effect was -1.05% in experiment [1] and -7.21% in experiment [2].

On to `CCCN(CCO)C(=O)C1CCC(=O)N(CCc2ccc(Cl)cc2)C1` (configuration not stated), for which the Percent Effect is -4.04% in experiment [1] and 18% in experiment [2].

As to `O=C(NCC(=O)N1CCCCC1)c1ccc(Cl)cc1I`, the Percent Effect in experiment [1] worked out at 0.257%; in experiment [2], 1.85%.

As to `CC(C)CC(=O)N1CC[C@@H]2[C@H](CC1)N(S(C)(=O)=O)CCS2(=O)=O`, the Percent Effect is -2.04% in experiment [1] and -14.8% in experiment [2].

Take `COCC(=O)N1CCCC1c1cc(Nc2nnc(C)s2)nc(C)n1` (configuration not stated): the values for the Percent Effect in experiment [1] and in experiment [2] were -3.43% and -14.2%, respectively.

Take `CCN1CCN(C(=O)C(C)N2CCN(Cc3nccn3C)CC2)CC1` (configuration not stated): the Percent Effect was 0.262% in experiment [1] and -3.01% in experiment [2].

As to `CNC(=O)c1cccnc1Oc1ccccc1`, the Percent Effect in experiment [1] is -3%; in experiment [2], 8.4%.

Consider `CN(C)CC(=O)N1CCCC2(CCC(=O)N(CCc3c[nH]cn3)C2)C1` (configuration not stated), for which the Percent Effect in experiment [1] is 0.773%; in experiment [2], -43.1%.

Take `O=C(c1n[nH]c2ccccc12)N1CCCC1c1noc(C2CC2)n1` (configuration not stated): the Percent Effect in experiment [1] is -5.34%; in experiment [2], 9.03%.

Regarding `Cn1cc(CCC(=O)N2C[C@H]3CC[C@@H]2CN(Cc2ccccc2)C3)cn1`, the Percent Effect in experiment [1] is 2.92%; in experiment [2], -3.02%.

In the case of `CC(C)N1Cc2c(C(=O)N3CCOCC3)nn(C)c2C1`, the Percent Effect in experiment [1] is 0.382%; in experiment [2], 5.36%.

Turning to `c1ncn(CC2CN(CC3CCCC3)CCO2)n1` (configuration not stated), the values for the Percent Effect in experiment [1] and in experiment [2] were 2.9% and -0.78%, respectively.

Consider `CC(C)(C)SCCCC(=O)N1CCC(Nc2cccnn2)CC1`, for which the Percent Effect in experiment [1] is -1.23%; in experiment [2] it was -5.49%.

On to `CCN1CC2(CC1=O)CN(C(C)=O)CCN(C(=O)c1ccco1)C2` (configuration not stated), for which the Percent Effect is -3.81% in experiment [1] and -35.2% in experiment [2].

For `CNC(=O)[C@@]12CCC3(CCN(C(C)=O)CC3)[C@@H]1CN(S(C)(=O)=O)C2`, the values for the Percent Effect in experiment [1] and in experiment [2] were -0.917% and -15.9%, respectively.

In the case of `O=C(NC1(c2cccc(F)c2)CCOCC1)c1ccoc1`, the Percent Effect was 2.05% in experiment [1] and -19.4% in experiment [2].

On to `CC(=O)N1[C@H](CN(C)C)C[C@@H]2CN(C(=O)c3cccc(F)c3)CC[C@@H]21`, for which the Percent Effect was -0.523% in experiment [1] and -3.85% in experiment [2].

On to `CCn1ncnc1C(C)NC(=O)C1CCN(C(=O)COC)CC1` (configuration not stated), for which the Percent Effect turned out to be 6.73% in experiment [1] and 11.1% in experiment [2].

Regarding `Cc1[nH]ccc1C(=O)Nc1cccc(CN2CCC(O)CC2)c1`, the Percent Effect in experiment [1] was 0.958%; in experiment [2] it was -28.9%.

As for `Cc1ccc(-c2nc(CNCCn3cccn3)cs2)o1`, the Percent Effect in experiment [1] was -0.233%; in experiment [2] it was 13%.

In the case of `CC(C)C(=O)N1CCN(Cc2cc(-c3ccncc3)nn2C)CC1`, the Percent Effect was 0.491% in experiment [1] and -50.3% in experiment [2].

In the case of `CN1CCN(C(=O)Cc2cccc(F)c2)Cc2cccnc21`, the Percent Effect in experiment [1] was -2.05%; in experiment [2], -29.8%.

For `CN(C)C(=O)Cc1ccc(NC(=O)NC2CCCCC2)cc1`, the Percent Effect in experiment [1] was -1.13%; in experiment [2] it was 1.55%.

With `Cn1cc(-c2cnc(N3CCOCC3)nc2)cc1C(=O)NCCO`, the values for the Percent Effect in experiment [1] and in experiment [2] were 8.57% and -9.13%, respectively.

In the case of `Cc1nn(C)c(N(C)C)c1CNCC(O)COc1ccccc1` (configuration not stated), the values for the Percent Effect in experiment [1] and in experiment [2] were -5.92% and -12%, respectively.
